In the library only some 19% were active in any assay of this set; here they are far more common.
HT1080NT lethal: kills 2HG-producing HT-1080-NT fibrosarcoma cells; HT-1080-NT fibrosarcoma viability, CellTiter-Glo ATP luminescence, 48 h; Potency, µM (titrated, usually from 46.1 µM), usual class: cytotoxic; actives 1.6% (n = 360,000); AID 686970;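 note: NT is the 2HG producing partner of a matched IDH1 knockdown line; nearly all actives have a fitted effect of over 55% in size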
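750 cells/well, RPMI + 5% FBS; 2 h settle, compound pin-transfer, 48 h at 37 degrees C. CellTiter-Glo 10 min RT, luminescence. Normalized to DMSO and media-only wells.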
IL-1B inflam inh: inflammasome signaling inhibition, IL-1 beta readout. actives 4.7% (n = 360,000). THP-1 LPS/ATP IL-1B secretion, AlphaLISA, 16 h; active compounds read low. activity change, % at 57.5 µM; in the data active = activity change below about -50%; inconclusive = mostly about -30% to -49%
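Secreted IL-1B measured by AlphaLISA bead assay after 16 h compound exposure of THP-1 cells; compounds (final up to 57.5 uM) added 1 h before LPS (250 ng/mL) and ATP (1.25 mM) stimulation; lower signal means less secretion.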
DT40 TDP1 CPT: growth inhibition of DT40 Tdp1-/-;hTDP1 cells with camptothecin (screen for TDP1 inhibitors) | Potency, µM (top dose mostly 46.2 µM), hits mostly inhibitors | actives 12% (n = 420,000) | chicken DT40 Tdp1-/-;hTDP1 cells + 20 nM CPT, ATP luminescence, 48 h; note: nearly all actives have a fitted effect of over 55% in size
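Chicken DT40 Tdp1-/- cells stably complemented with human TDP1 were seeded at 400 cells/well in medium containing 20 nM camptothecin, exposed to pin-transferred compounds, and grown at 37 °C for at least 48 hr. Viability was read as ATP luminescence.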
TDP1 cell noCPT: qHTS for Inhibitors of human tyrosyl-DNA phosphodiesterase 1 (TDP1): qHTS in cells in absence of CPT. Potency, µM (highest dose often 46.2 µM), actives largely listed as inhibitors. actives 15% (n = 420,000). DT40 Tdp1-/- hTDP1 cells, no CPT, ATP luminescence, 48 h. AID 686978, 2013; note: nearly all actives have a fitted effect of over 55% in size
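Compound effects on proliferation are scored in DT40 Tdp1-/-;hTDP1 cells in the absence of CPT. ATP levels (CellTiter-Glo luminescence) are recorded after a ≥48 hr, 37 °C incubation.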
HT1080 IDH1KD tx: HT-1080 IDH1 knockdown cell toxicity (counter line). actives 2% (n = 360,000). AID 686971. HT-1080 IDH1 knockdown viability, ATP luminescence, 48 h. Potency, µM (top dose mostly 46.1 µM), hits mostly cytotoxic
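HT-1080-IDH1KD cells (IDH1 knocked down), 750/well in RPMI with 5% FBS, treated with compound 48 h at 37 degrees C. Viability by CellTiter-Glo luminescence, normalised to DMSO and no-cell wells; concentration-response curves classed.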
Hits are given with their value; i = inactive; ? = inconclusive; nt = not tested or not shown; ! = not confirmed by another sample; [ ] = another dose, or the depositor's remark. Unless noted, calls come from the whole dose curve; as a rule, active = well fitted curve in the direction sought with a large enough effect; inconclusive = small, poorly fitted or top-dose-only effect, or another doubt; inactive = no such curve, though single readings can be large; an effect the other way counts as inactive or inconclusive.

SMILES | HT1080NT lethal | IL-1B inflam inh | DT40 TDP1 CPT | TDP1 cell noCPT | HT1080 IDH1KD tx
O=C(N/N=C/C(Br)=C/c1ccccc1)c1ccccc1F | ? | -65.4 | 11.6µM | 23.1µM | ?
CC(=O)Nc1ccc(S(=O)(=O)NC2=NCN(C(C)C)CN2)cc1 | nt | nt | i | i | nt
O=C(c1ccncc1)N(Cc1cc2ccccc2[nH]c1=O)C1CCCCC1 | 7.1µM | i | ? | ? | 5.6µM
Cc1cccc(C)c1NC(=O)C(c1ccccc1)N1CCC2(CC1)OCCO2 (centres undefined) | i | i | i | i | i
Cc1cc(C)nc(SCC(=O)Nc2ncc(Cc3cccc(Cl)c3)s2)n1 | i | i | ? | 18µM | ?
COc1ccc(N2CCN(C(=O)Cc3nn(C)c(=O)c4ccccc34)CC2)cc1 | i | i | ? | ? | i
Cc1ccccc1Cc1c(C)nc2nc(SCC(=O)NC(C)c3ccccc3)nn2c1C (centres undefined) | nt | nt | 16µM | ? | nt
COc1ccc2c(c1)c(=O)c(C(=O)c1ccccc1)cn2Cc1ccc(C)cc1 | ? | i | ? | 16.4µM | ?
O=C(COc1ccc(Cl)cc1[N+](=O)[O-])N1CCCCCC1 | i | i | ? | i | i
CCOC(=O)C(NC(C)=O)(Nc1ccc(S(=O)(=O)Nc2cc(C)nc(C)n2)cc1)C(F)(F)F (centres undefined) | i | i | i | i | i
O=S(=O)(c1ccccc1)N1CN(c2ccc(F)cc2F)c2nc3ccccc3nc21 | i | i | ? | 25.9µM | i
O=C(CNc1ccccc1)N/N=C/c1ccc([N+](=O)[O-])cc1 | i | i | i | i | i
COc1ccccc1Nc1c2c(nc3ccc(NC(=O)/C=C/c4cccc(OC)c4OC)cc13)CCCC2 | nt | nt | 3.3µM | 4.1µM | nt
CCNC(=O)COC(=O)/C=C/c1cccc([N+](=O)[O-])c1 | i | i | i | i | i
CCCCc1c(C)nc2ccc(Br)cc2c1SC(N)N | i | i | i | i | i
CC(C)(C)c1ccc(C(=O)NC2CCS(=O)(=O)C2)cc1 (centres undefined) | i | i | i | i | i
CCCCCCC(=O)N1C/C=C\C(c2ccc(OC)cc2)N(Cc2ccc(F)cc2)C(=O)C1 (centres undefined) | i | i | ? | 23µM | i
O=[N+]([O-])c1ccccc1S(=O)(=O)c1ccccc1 | i | i | i | i | i
Cc1ccc(CN(Cc2ccco2)C(=O)COc2cc(C)c(Cl)c(C)c2)cc1 | nt | nt | 21µM | 13µM | nt
COc1ccccc1N1CCN(CC(=O)NCc2ccc(Cl)cc2)CC1 | i | i | i | ? | i
CCOC(=O)c1c(NC(C)=O)c2c3c(sc2n1Cc1ccc(Cl)cc1)CCCC3 | nt | nt | ? | 15µM | nt
C=Cc1ccc(Cn2c(C)c(CNCc3ccc(SC)cc3)c(C(=O)O)c2C)cc1 | nt | nt | i | i | nt
Nc1cc(N)cc(-c2nc3ccccc3[nH]2)c1 | i | i | 10µM | 18µM | i
O=C(NCc1cccnc1)C(=O)NCC1OCCCN1S(=O)(=O)c1cc(F)ccc1F (centres undefined) | i | i | i | i | i
O=C(COC(=O)c1cc([N+](=O)[O-])ccc1NCCO)Nc1cccnc1Cl | i | i | i | ? | i
SMILES | HT1080NT lethal | IL-1B inflam inh | DT40 TDP1 CPT | TDP1 cell noCPT | HT1080 IDH1KD tx
COc1ccc(CCN2C(=O)C(Oc3ccccc3C)C2c2ccc3c(c2)OCO3)cc1OC (centres undefined) | i | ? | 13µM | 16.4µM | i
O=S(=O)(c1cccs1)N1CN(Cc2cccs2)c2nc3ccccc3nc21 | i | i | ? | 16.4µM | i
CN1CCN(c2nc(-c3cccs3)nc3ccccc23)CC1 | ? | -59 | ? | ? | i
Cc1ccc(S(=O)(=O)N/N=C/c2ccccc2F)cc1[N+](=O)[O-] | i | i | i | i | i
CCC1CN(C(=O)N2CCC(C(=O)NCc3ccco3)CC2)c2cc(C)ccc2O1 (centres undefined) | i | i | ? | 18.4µM! | i
Cc1csc(=O)n1CC(=O)OC(C)C(=O)Nc1ccc(N(C)C)cc1 (centres undefined) | i | i | i | i | i
